# Compound activity deposited in PubChem by several laboratories.
# Compounds with a hit are over-represented: about 1.6% of the library has one in this group of screens.
# V-ATPase pHluor – yeast V-ATPase proton transport regulation by pHLuorin; actives 0.37% (n = 350,000); response, % at 10 µM; S. cerevisiae, pHLuorin cytosolic pH fluorescence; in the data active = response mostly above about 7.3%, no sharp cut-off; inactive = mostly below about 5.4%; also: actives read high
# GC-A act – GC-A (human) enzyme activation; activation, % at 10 µM; actives 0.14% (n = 370,000); P16066; HEK293 GC-A cells, cGMP TR-FRET, EC30 ANP; 0% at EC30 ANP, 100% saturating ANP; in the data active = activation above about 40%
# PG9 binder – binds the HIV-1 gp120 antibody PG9; TR-FRET gp120-PG9 antibody binding; inhibition, % at 6.7 µM; actives 0.43% (n = 360,000); AID 624416; in the data active = inhibition above about 8.5%
# GC-B act – GC-B (human) receptor activation | P20594 | HEK293-GC-B cells, CNP EC30, cGMP TR-FRET; 0% at EC30 CNP, 100% saturating CNP | activation, % at 10 µM | actives 0.11% (n = 370,000) | AID 1920062;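 active = activation at 10 µM reaching about 35% in either raw or pattern-adjusted values, limit read from the data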
# Rev-erbA mod – modulates human Rev-erb alpha binding to DNA | Rev-erbα–FITC-DNA binding, fluorescence polarization, 90 min | activity, % at 10 µM | actives 0.79% (n = 370,000) | P20393;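 active = activity above about 14%, limit read from the data; passing the limit was not always enough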;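 also: 0% = DMSO wells with 35 nM protein and 100% = DMSO wells with 750 nM protein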
# Rev-erbA confirm – confirmation of modulators of human Rev-erb alpha DNA binding. actives 61% (n = 3,000). shares compounds with Rev-erbA mod. activation, % at 25 µM. Rev-erb alpha FITC-DNA binding, fluorescence polarization, 90 min;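 active = activation at or above a set limit, or at least 3 SD above the negative control mean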;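 also: 0% = 35 nM protein with DMSO and 100% = 750 nM protein high control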
# RORg DNA counter – RORgamma DNA-binding activity, dose-response counter-screen | IC50, µM | AID 1259320 | shares compounds with Rev-erbA mod | purified RORgamma protein-FITC-DNA binding, fluorescence polarization | actives 8% (n = 910);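 active = Compounds whose fitted half-maximal concentration for disrupting protein-DNA binding is below 10 micromolar; the record names Rev-erb in its text, so the target is in doubt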
# Numbers without * were called inactive; i = inactive; / = not tested or not shown.
SMILES,V-ATPase pHluor,GC-A act,PG9 binder,GC-B act,Rev-erbA mod,Rev-erbA confirm,others
COCCCNC(=O)C[C@H]1C[C@@]2(C(=O)OC)C(=C[C@H](C3CCCC3)O[C@@H]2C)N(CCc2ccc(OC)c(OC)c2)C1=O,/,1.2,/,4.0,1.0,/,
Cc1cc(Br)c2nc(-c3cccc(Br)c3)c(Cc3cccc(Cl)c3)n2c1,/,-1.8,6.1,-2.2,18.1*,6.9,
Cc1ccc(-c2csc3ncnc(Oc4ccc5c(C)cc(=O)oc5c4)c23)cc1,-3.6,-5.8,1.0,-6.7,2.0,/,
O=C(c1ccc(Br)o1)N1N=C(c2ccc(Cl)cc2)CC1c1ccco1 (stereo unspecified),4.8,6.9,0.0,-2.0,23.6*,5.1,
O=C(OC12CCCN(C1)/C(=C/c1ccc(Cl)cc1)C2)c1ccc(Cl)cc1 (stereo unspecified),/,5.5,/,-0.7,-3.3,/,
CCCN1C(=O)/C(=C\C=C2\N(CC)c3ccccc3C2(C)C)SC1=S,1.3,5.2,-0.1,4.3,61.7*,2.2,
COC(=O)C1CN(Cc2ccccc2)CCS(=O)(=O)N1Cc1ccc(C)cc1 (stereo unspecified),/,-6.2,/,-8.6,3.9,/,
COc1ccc2nc(NC(=O)c3cc(C)oc3C)sc2c1,-1.7,9.8,0.4,0.2,-0.7,/,
CC(=O)c1cc(-c2csc(C=O)c2)c(=O)n2c1CCC2,/,-0.4,/,-5.3,-0.6,/,
O=C(O)c1ccc(-c2ccc(/C=N/Nc3ccc([N+](=O)[O-])cc3)o2)cc1,5.0,-2.7,-1.1,-3.5,20.7*,18.2*,
CNC(=S)NC1CC2CCCC(C1)N2Cc1ccc(C)cc1 (stereo unspecified),0.8,-1.8,-1.2,1.2,1.3,/,
NS(=O)(=O)c1ccc(CCNC(=O)c2cc3ccccc3s2)cc1,1.8,-4.6,-0.7,-1.5,22.9*,5.6,
COc1ccccc1NC(=O)c1cnc(SCC(=O)NCCc2ccccc2)n(C)c1=O,0.0,6.1,2.2,-4.4,13.8*,31.9*,RORg DNA counter=i
CCCCCCSc1cc(-c2nc3cc(C)ccn3c2NC2CCCCC2)ccc1OC,-0.5,7.9,1.4,3.5,0.7,/,
C#CCOCCOCCOCCNc1nc(N2CCN(C(=O)[C@H](CCCCN)n3cc([C@@H](N)C(C)CC)nn3)CC2)nc(N2CCN(C(=O)[C@H](CCCCN)n3cc([C@@H](N)C(C)CC)nn3)CC2)n1 (stereo partly specified),/,5.3,/,3.2,3.1,/,
O=C(CNS(=O)(=O)c1cccs1)N1CCN(c2ncccn2)CC1,/,-3.3,/,9.6,-6.4,/,
COc1ccc2c(c1)c(/C=C/c1cc[n+](C)cc1)cn2C,3.2,-21.3,-21.8,-13.6,100.3*,78.6*,RORg DNA counter=>40
O=c1c2ccccc2sn1-c1ccccc1,5.8,15.4,5.2,15.7,-2.7,/,
CC(C)CNc1cccc2c1S(=O)(=O)N(Cc1cn(Cc3ccc(F)cc3)nn1)Cc1ccccc1O2,/,-2.2,/,1.9,0.6,/,
COc1ccc(S(=O)(=O)N2CCCCCC2)cc1C(=O)Nc1ccccn1,0.1,3.2,0.5,1.1,46.5*,15.0,
Cc1ccc(NC(=O)C2CCCN(c3ncccn3)C2)cc1C (stereo unspecified),1.2,-1.1,-4.7,-2.2,-2.3,/,
COc1ccc(-c2ccc(SCC(=O)NC3CCCCC3)nn2)cc1,2.1,2.9,-2.1,0.7,-0.7,/,
Cc1ccc(S(=O)(=O)c2nnn3c2nc(N2CCC(C(N)=O)CC2)c2ccccc23)cc1C,2.2,3.2,-1.7,-1.5,-3.0,/,
CC(=O)c1cc2c(cc1NC(=O)c1ccc(C)cc1)OCCO2,-2.0,6.8,7.9,-1.6,27.6*,3.1,
CC1CCN(S(=O)(=O)c2ccc(C(=O)Nc3ccccc3-c3nc4ccccc4[nH]3)cc2)CC1,0.7,-3.6,-1.0,6.3,13.7,/,
SMILES,V-ATPase pHluor,GC-A act,PG9 binder,GC-B act,Rev-erbA mod,Rev-erbA confirm,others
O=C(OCC(=O)c1c[nH]c2ccccc12)c1cc(Br)ccc1O,-0.4,-7.3,2.5,-4.9,42.5*,41.4*,RORg DNA counter=>40
O=C(CCc1ccccc1)N[C@H]1[C@@H](OC(=O)c2cnccn2)CCC[C@@]12C(=O)N(Cc1ccccc1)c1ccccc12,/,-3.9,/,-14.8,0.6,/,
COC(=O)c1ccsc1NC(=O)c1ccc(Cl)s1,1.6,0.0,-2.4,-8.6,20.1*,-1.8,
CCCc1cc(=O)oc2cc(OCC(=O)N3CCc4ccccc43)ccc12,0.5,-3.9,1.7,-5.4,20.9*,8.5,
Cc1ccc(C)c(NC(=S)NCc2ccccc2)c1,-0.4,3.9,-0.9,-1.9,-6.8,/,
CCOC(=O)c1sc(NC(=O)c2ccc(S(=O)(=O)N(CC)CC)cc2)nc1C,-3.8,6.1,-0.1,-0.9,152.3*,93.5*,RORg DNA counter=>40
CCCN(CCC)C(=O)C(CCC(=O)OCCCN1CCN(CCOC(=O)Cc2c(C)n(C(=O)c3ccc(Cl)cc3)c3ccc(OC)cc23)CC1)NC(=O)c1ccccc1 (stereo unspecified),/,/,/,/,5.8,/,
COc1ccc(S(=O)(=O)N2CCCCCC2)cc1C(=O)Nc1ccc(C)cn1,-3.5,-0.5,-0.2,-1.2,100.5*,29.8*,RORg DNA counter=0.787*
Cc1cc(NC(=O)c2ccccc2)nc2c1c(=O)oc1ccccc12,-0.5,-4.9,-1.9,5.5,12.0,/,
O=S1(=O)CC2c3ccc(F)cc3CN2CN1CCc1ccccc1 (stereo unspecified),/,-2.6,/,-5.5,2.6,/,
CCOc1ccc(CNC(=O)Cn2c(=O)c3cccn3c3ccccc32)cc1,0.2,14.6,0.5,11.4,38.6*,23.5*,
O=C(c1ccc2c(=O)n(Cc3ccccc3Cl)c(=S)[nH]c2c1)N1CCOCC1,-2.7,24.0,-1.5,-0.4,31.8*,26.9*,
COc1cc2oc(=O)c3c(c2cc1OCC(=O)c1c(C)n(C)c2ccccc12)CCCC3,2.2,4.4,-1.1,-8.7,36.1*,-12.3,
COc1ccc(-c2cc(-c3ccccc3)nc(SCC(=O)Nc3ncc(C)s3)c2C#N)cc1,-3.0,-3.4,3.3,1.7,38.9*,6.6,
O=C(Nc1cc(S(=O)(=O)N2CCOCC2)ccc1N1CCCCC1)c1cc(-c2ccccn2)nc2ccccc12,-0.9,9.2,-1.1,15.1,24.6*,2.4,
COc1ccc(-c2cc(C(=O)Nc3cccnc3Cl)no2)cc1OC,4.5,0.3,-0.3,-2.5,38.8*,35.3*,RORg DNA counter=>40
COC(=O)[C@]12C[C@H](CC(=O)N3CCCCC3)C(=O)N(Cc3ccccc3)C1=C[C@H](COCc1ccccc1)O[C@@H]2C,/,5.0,/,2.5,4.5,/,
O=C(Nc1nc(-c2ccccc2)c(-c2ccccc2)s1)c1ccc(S(=O)(=O)N2CCCC2)cc1,-0.1,-3.2,-2.7,1.0,15.9,/,
Cc1cc2c(=O)oc(-c3ccc(Br)cc3)nc2s1,-1.9,-1.0,0.3,-8.6,31.0*,7.1,
COc1cc2c(c(OC)c1)[C@H](/C=C/c1ccccc1)[C@@H]([C@H](O)CO)OC2,/,-0.8,/,0.4,-1.6,/,
Cc1cccc(N(C(=O)c2snc(C(N)=O)c2N)C(C(=O)NCC2CCCO2)c2ccc(N(C)C)cc2)c1 (stereo unspecified),2.1,-10.8,0.4,-13.8,46.1*,13.7,
